This passage reports Potency results from ChEMBL document CHEMBL1201862, “PubChem BioAssay data set” (2004).

Molecules are shown by their SMILES. In all, about 400,000 compounds went through this assay and about 2,100 (0.53%) were called active. About 14% were inconclusive and are not listed. The rule behind the calls is not given here. The entries come from a sample that favours actives as a whole.

The target in the assay is Ataxin-2 (Homo sapiens) (UniProt Q99700). Kind of assay: qHTS for Inhibitors of ATXN expression. It is filed as functional. (Quantitative high-throughput screening tests each substance at several concentrations.)
Chain of Ataxin-2 (Homo sapiens) (Q99700 whole entry): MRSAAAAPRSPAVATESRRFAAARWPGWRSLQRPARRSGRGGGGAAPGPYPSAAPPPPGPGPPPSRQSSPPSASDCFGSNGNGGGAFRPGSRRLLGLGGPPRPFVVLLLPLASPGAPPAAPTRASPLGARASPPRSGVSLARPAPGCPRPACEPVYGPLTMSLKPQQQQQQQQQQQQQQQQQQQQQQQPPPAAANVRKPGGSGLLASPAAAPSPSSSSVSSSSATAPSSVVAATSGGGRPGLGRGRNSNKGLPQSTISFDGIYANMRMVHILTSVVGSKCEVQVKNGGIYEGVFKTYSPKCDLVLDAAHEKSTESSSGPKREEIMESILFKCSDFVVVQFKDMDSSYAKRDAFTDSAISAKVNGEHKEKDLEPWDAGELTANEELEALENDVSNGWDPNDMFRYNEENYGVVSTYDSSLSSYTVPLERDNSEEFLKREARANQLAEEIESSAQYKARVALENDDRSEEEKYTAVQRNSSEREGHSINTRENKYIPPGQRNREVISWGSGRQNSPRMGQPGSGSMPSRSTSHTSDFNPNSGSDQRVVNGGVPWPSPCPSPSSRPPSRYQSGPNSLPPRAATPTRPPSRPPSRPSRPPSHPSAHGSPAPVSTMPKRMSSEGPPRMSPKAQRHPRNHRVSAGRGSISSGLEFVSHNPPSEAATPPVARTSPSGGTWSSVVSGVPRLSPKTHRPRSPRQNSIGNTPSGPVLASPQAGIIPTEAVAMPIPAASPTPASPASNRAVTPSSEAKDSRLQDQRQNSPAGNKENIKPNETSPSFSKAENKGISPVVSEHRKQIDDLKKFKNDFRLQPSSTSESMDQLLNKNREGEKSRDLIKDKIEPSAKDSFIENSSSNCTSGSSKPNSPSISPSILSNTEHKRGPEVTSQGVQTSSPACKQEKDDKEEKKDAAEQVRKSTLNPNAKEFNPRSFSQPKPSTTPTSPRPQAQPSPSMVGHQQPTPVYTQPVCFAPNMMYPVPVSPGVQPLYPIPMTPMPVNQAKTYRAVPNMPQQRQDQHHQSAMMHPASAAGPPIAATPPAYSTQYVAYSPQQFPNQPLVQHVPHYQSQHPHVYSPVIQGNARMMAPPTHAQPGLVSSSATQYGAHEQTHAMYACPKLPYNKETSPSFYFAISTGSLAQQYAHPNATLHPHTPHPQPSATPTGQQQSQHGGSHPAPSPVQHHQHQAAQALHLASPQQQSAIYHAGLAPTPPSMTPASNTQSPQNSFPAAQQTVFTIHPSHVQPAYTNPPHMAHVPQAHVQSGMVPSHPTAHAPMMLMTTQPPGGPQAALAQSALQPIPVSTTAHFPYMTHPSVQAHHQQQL
In the case of `COc1cccc(CNc2nc[nH]n2)c1OCc1ccccc1F`, the Potency result was “inactive”. Under `CN(c1ccccc1)S(=O)(=O)c1cc(C(=O)OCC(N)=O)ccc1Cl` stands “inactive”; under `Nc1ccc2[nH]c(-c3ccc(Cl)cc3)nc2c1`, 31.6 µM (active); under `N#CC1=C(N)Oc2cc(N)ccc2C1c1ccccc1F` (stereo not drawn), “inactive”. Consider `Cc1ccc(Cn2c(C(=O)O)c(CNCCc3ccco3)c3ccc(C)cc32)cc1`, for which the Potency is 39.8 µM (active).

Consider `COCCNC(=O)/C(C#N)=C1\N=C(NC(=O)c2ccco2)c2ccccc21`, for which the Potency entry is “inactive”. For the molecule `COc1ccc(C2CC(c3cccc(C(F)(F)F)c3)=NN2c2ccc(S(N)(=O)=O)cc2)cc1` (stereo not drawn), the Potency result was “inactive”. As for `CCCC(=O)NCCc1nc2cc([N+](=O)[O-])ccc2n1C`, the Potency result is “inactive”. Consider `C=CCN(CC=C)C(=O)c1ccc(OC2CCN(S(=O)(=O)N(C)C)CC2)cc1`, for which the Potency result is “inactive”. On to `O=C(CN1C(=O)CSc2ccc(C(F)(F)F)cc21)Nc1ccccc1`, for which the Potency result was “inactive”. Regarding `CC1=C(C(=O)N2CCCCCC2)CC(CC(=O)NCCCCc2ccccc2)C(=O)N1CCC1=CCCCC1` (stereo not drawn), the Potency is 17.8 µM (active). With `Cc1ccc(-n2c(C)cc(C(=O)COc3cccnc3[N+](=O)[O-])c2C)cc1` the entry was “inactive”; with `CCC(C)(C)n1nnnc1C(c1ccc(F)cc1)N1CCC(C(N)=O)CC1` (stereo not drawn), “inactive”. In the case of `CC1CCc2c(sc3nc(-c4cc5ccccc5oc4=O)nc(Cl)c23)C1` (stereo not drawn), the Potency result is “inactive”. With `O=C(CCl)N1N=C(c2ccco2)CC1c1cccs1` (stereo not drawn), the Potency is 17.8 µM (active).

On to `Cn1c2ccccc2c(=O)c2c(=O)n(C3CCCCCC3)c(C3CCCCC3)nc21`, for which the Potency entry is “inactive”.

`O=C(O)c1ccc2nc(-c3cc4cc(Cl)ccc4oc3=O)[nH]c2c1`: the Potency entry was “inactive”. With `COCc1cc(C)nc2sc(C(=O)Nc3nccs3)c(N)c12`, the Potency result was “inactive”. As for `Nc1ccc2c(c1)C/C(=C/c1ccco1)C2=O`, the Potency result is “inactive”.

Take `COc1ccccc1C1C=C(c2ccc(Cl)cc2)Nc2nc(N3C(=O)CCC3=O)nn21` (stereo not drawn): the Potency result is “inactive”. On to `Cc1ccc(NC(=O)CCc2nnc3ccc(N4CCC5(CC4)OCCO5)nn23)nc1`, for which the Potency entry was “inactive”.

For `CCCCCCCCNCCS(=O)(=O)NCc1ccccc1`, the Potency was 31.6 µM (active). Take `CC(=O)c1cc2c(cc1NC(=O)CSc1nc3cc(C)ccc3[nH]1)OCO2`: the Potency entry is “inactive”. Take `COCCN1C=C(C(=O)OC)C(c2ccccc2Cl)C(C(=O)OC)=C1`: the Potency entry is “inactive”. As for `CCOC(=O)c1[nH]c2ccc(F)cc2c1NC(=O)CN1CCN(C/C=C/c2ccccc2)CC1`, the Potency is 39.8 µM (active).

Turning to `CCC(C)NCC(=O)Nc1ccc(-c2nc3cc(NC(=O)CNC(C)CC)ccc3o2)cc1` (stereo not drawn), the Potency was 22.4 µM (active).

Consider `CN1CCN(C2Cc3ccccc3Sc3cc(C(F)(F)F)ccc32)CC1` (stereo not drawn), for which the Potency is 39.8 µM (active). As for `Cc1ccc(NC(=O)CC2Nc3ccccc3NC2=O)cc1C` (stereo not drawn), the Potency entry was “inactive”.
